The results in this text go back to PubChem BioAssay (NCI).

Some test systems named below: SK-MEL-2 melanoma; EKVX NSCLC; SN12C renal; TK-10 renal; ACHN renal; A498 renal; CCRF-CEM leukemia; MOLT-4 leukemia; SR leukemia; UO-31 renal.
Test in all cases: NCI-60 one-dose screen, 48 h (100 = growth as untreated, 0 = no growth, -100 = all killed)
Common to all, as to conditions: 10 µM unless noted

The panel holds about 83,000 compounds, 20% with a hit somewhere; the sample as a whole holds those more often.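 A percent growth of 40 corresponds to 60% growth inhibition; 0 means no net growth; -100 means all cells died. Active threshold: below 10.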 Values without a mark were called inactive. Activity calls are given as the source filed them.

For `O=C1CCc2ccccc2N1`, the growth in the assay on SK-MEL-2 melanoma was 101%; in the assay with EKVX NSCLC, 75.5%; in the assay with SN12C renal, 99.1%; with TK-10 renal, 88.2%; in the assay on ACHN renal, 100%; with A498 renal it was 111%. Besides, the growth is 107% with CCRF-CEM leukemia, 110% in the assay on MOLT-4 leukemia and 93.5% in the assay on SR leukemia.
Turning to `O=C(O)c1cn(C2CC2)c2cc(N3CCN(Cc4nnc(Nc5ccccc5)o4)CC3)c(F)cc2c1=O`, the growth was 101% in the assay with SK-MEL-2 melanoma; 103% with EKVX NSCLC; 109% in the assay with SN12C renal; 112% with TK-10 renal; 103% in the assay with ACHN renal; 92.2% with A498 renal. Further, the growth with CCRF-CEM leukemia is 92%; in the assay on MOLT-4 leukemia, 98.5%; in the assay on SR leukemia it was 97.7%.
For the compound `C(=C\c1cn(-c2ccccc2)nc1-c1ccccc1)/c1nnc(-c2c[nH]c3ccccc23)o1`, the growth in the assay with SK-MEL-2 melanoma is 86%; in the assay on EKVX NSCLC it was 50.8%; with UO-31 renal, 73.2%; in the assay with TK-10 renal, 22.8%; in the assay with ACHN renal it was 40%; in the assay with A498 renal, 109%. Moreover, the growth was 78.8% in the assay on CCRF-CEM leukemia and 69.4% in the assay with MOLT-4 leukemia.
Turning to `Cc1cccc(C)c1NC(=O)CN(CC(C)C)CC(O)COc1ccccc1` (centres undefined), the growth in the assay on SK-MEL-2 melanoma was 93.8%; with EKVX NSCLC, 85.2%; in the assay on SN12C renal, 104%; in the assay with TK-10 renal, 96.9%; in the assay on ACHN renal, 104%; in the assay on A498 renal it was 63.8%. The growth in the assay on CCRF-CEM leukemia was 96.9%; in the assay with MOLT-4 leukemia it was 88.2%; in the assay with SR leukemia it was 92.1%.
For the compound `CC[C@]12C=CCN3CC[C@@]4(c5cc(NC(=O)CCC(=O)O[C@H]6CC[C@H]7[C@@H]8CC[C@H]9CC(=O)CC[C@]9(C)[C@H]8CC[C@]67C)c(OC)cc5N(C)[C@H]4[C@@](O)(C(=O)OC)[C@@H]1OC(C)=O)[C@@H]32`, the growth in the assay with SK-MEL-2 melanoma is 77.1%; in the assay on EKVX NSCLC, 66%; in the assay on SN12C renal, 71.2%; with TK-10 renal it was 90.5%; in the assay on ACHN renal, 87.1%; in the assay on A498 renal it was 66.3%. In addition, the growth is 9.54% (active) in the assay on CCRF-CEM leukemia, 17.8% in the assay on MOLT-4 leukemia and 24.8% with SR leukemia.
As for `COc1ccc(-c2cs/c(=N\N=C\c3ccc(O)cc3O)n2/N=C/c2ccc(O)cc2O)cc1`, the growth in the assay on SK-MEL-2 melanoma is -28.4% (active); with EKVX NSCLC, 7.59% (active); in the assay with SN12C renal, 4.01% (active); in the assay on TK-10 renal, -31.3% (active); in the assay on ACHN renal, -34.3% (active); in the assay with A498 renal, -6.11% (active). Further, the growth with CCRF-CEM leukemia was 2.63% (active); in the assay on MOLT-4 leukemia, -35.3% (active); with SR leukemia it was 6.76% (active).
Take `O=C1C(=O)c2c(nc3ccc(Br)cn23)-c2ccccc21`: the growth in the assay on SK-MEL-2 melanoma is -73.5% (active); with EKVX NSCLC, -71.4% (active); in the assay on SN12C renal it was -89% (active); with TK-10 renal it was -100% (active); in the assay with ACHN renal, -100% (active); in the assay with A498 renal, 39.4%. Besides, the growth in the assay with CCRF-CEM leukemia was -32.5% (active); in the assay with MOLT-4 leukemia it was -55.1% (active).
On to `COc1ccc2nc3c(n2c1)C(=O)C(=O)c1ccccc1-3`, for which the growth is -74.7% (active) in the assay with SK-MEL-2 melanoma; -53.6% (active) with EKVX NSCLC; -88.1% (active) in the assay on SN12C renal; 48.4% with TK-10 renal; -51.3% (active) with ACHN renal; 68.7% with A498 renal. For the same compound, the growth is 20.8% in the assay on CCRF-CEM leukemia, 2.85% (active) in the assay on MOLT-4 leukemia and -1.54% (active) in the assay on SR leukemia.
Consider `O=C1Nc2ccc(Cl)cc2/C1=N/c1nc(-c2ccc(F)cc2)cs1`, for which the growth with SK-MEL-2 melanoma is 39.9%; in the assay with EKVX NSCLC it was 44.5%; in the assay with SN12C renal, 54.8%; in the assay with TK-10 renal, 59.2%; in the assay on ACHN renal it was 48.5%; in the assay on A498 renal, 33.3%. For the same compound, the growth in the assay on CCRF-CEM leukemia was 11.1%; with MOLT-4 leukemia, 1.99% (active); with SR leukemia it was 1.96% (active).
With `COc1ccc(-c2cc(-c3nnc(SCC(=O)Nc4ccc(/C(C)=N\O)cc4)n3-c3ccccc3)c3cc(OC)ccc3n2)cc1`, the growth with SK-MEL-2 melanoma was 86.9%; in the assay with EKVX NSCLC, 82.7%; in the assay with SN12C renal, 86.8%; with TK-10 renal, 87.8%; in the assay on ACHN renal it was 72.6%; in the assay with A498 renal, 78.1%. The growth in the assay on CCRF-CEM leukemia was 37.2%; in the assay with MOLT-4 leukemia, 29.9%; in the assay with SR leukemia, 49.1%.
`COc1ccc(Sc2[nH]c(C(C)=O)c3ccccc23)cc1`: the growth with SK-MEL-2 melanoma was 57.8%; in the assay on EKVX NSCLC, 30.9%; in the assay with SN12C renal it was 87.5%; in the assay with TK-10 renal it was 58.9%; in the assay on ACHN renal, 80.9%; in the assay with A498 renal, -0.948% (active). Also, the growth was 39.6% with CCRF-CEM leukemia, 48.5% in the assay on MOLT-4 leukemia and 8.36% (active) in the assay with SR leukemia.
Take `CC(C)(C)c1nc2c(s1)c1nc(N)ncc1c1ccc(NS(=O)(=O)c3c(F)cccc3F)c(F)c12`: the growth with SK-MEL-2 melanoma was 50%; in the assay with EKVX NSCLC, 60.5%; with SN12C renal it was 58.9%; with TK-10 renal, 64.4%; with ACHN renal it was 22.6%; in the assay with A498 renal, -2.96% (active). For the same compound, the results for the growth with CCRF-CEM leukemia, with MOLT-4 leukemia and in the assay on SR leukemia were 73.3%, 59.5% and 42.3%, respectively.
Regarding `COc1cc(C(C)c2ccc3c(ccn3C)c2)cc(OC)c1OC` (centres undefined), the growth in the assay on SK-MEL-2 melanoma is 30.5%; in the assay with EKVX NSCLC, 34.9%; with SN12C renal it was 32.6%; in the assay with TK-10 renal, 71.3%; in the assay on ACHN renal, 28.5%; in the assay on A498 renal, 8.95% (active). Also, the growth in the assay on CCRF-CEM leukemia is 16.3%; with MOLT-4 leukemia, 12.6%; with SR leukemia, 13.8%.
As to `c1ccc2c3c([nH]c2c1)C(c1ccc(C2NCCc4c2[nH]c2ccccc42)cc1)NCC3` (centres undefined), the growth with SK-MEL-2 melanoma was -13% (active); with EKVX NSCLC, 20.6%; with SN12C renal, 41.6%; with TK-10 renal it was 63.4%; with ACHN renal it was -73.1% (active); in the assay on CCRF-CEM leukemia, -16.7% (active). In addition, the figures for the growth with MOLT-4 leukemia and with SR leukemia were -62% (active) and -51.5% (active), respectively.
For `N#Cc1ccc(Oc2ccc3ccc(=O)oc3c2)cc1`, the growth is 135% in the assay on SK-MEL-2 melanoma; 110% in the assay on EKVX NSCLC; 105% in the assay with SN12C renal; 99.1% in the assay with UO-31 renal; 116% with TK-10 renal; 98.2% in the assay on ACHN renal. Besides, the growth with CCRF-CEM leukemia is 101%; in the assay with MOLT-4 leukemia, 100%; with SR leukemia, 82.9%.
As to `C=C1C(=O)O[C@H]2[C@H]1CC/C(COC(=O)c1cccnc1N)=C\CC[C@@]1(C)O[C@@H]21`, the growth was 39.1% in the assay on SK-MEL-2 melanoma; 34.1% with EKVX NSCLC; 10.4% in the assay on SN12C renal; -6.51% (active) in the assay on TK-10 renal; -3.75% (active) in the assay on ACHN renal; 33.8% with A498 renal. For the same compound, the growth with CCRF-CEM leukemia is -3.91% (active); with MOLT-4 leukemia it was 8.57% (active).
Regarding `Cc1cnc(SCc2ccc(Cl)cc2Cl)nc1Nc1ccc(Cl)c(Cl)c1`, the growth with SK-MEL-2 melanoma is 87.9%; in the assay with EKVX NSCLC, 94.2%; in the assay with SN12C renal, 93%; in the assay on UO-31 renal it was 74.6%; in the assay on TK-10 renal, 100%; with ACHN renal, 96.4%. In addition, the growth in the assay on CCRF-CEM leukemia was 85.6%; in the assay with MOLT-4 leukemia it was 59.5%; with SR leukemia, 72%.
